Assay outcomes (PubChem)
KB-3-1 tox: kills parental KB-3-1 adenocarcinoma cells. Potency, µM (titrated, usually from 46.1 µM), usual class: cytotoxic. 400,000 tested, 1.4% active. KB-3-1 viability, CellTiter-Glo ATP luminescence, 72 h. AID 1347075; further: nearly all actives have a fitted effect of over 60% in size
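Screening of KB-3-1 cells (DMEM, 10% FBS, phenol-red free) ran from lowest to highest compound concentration; after 72 h at 37 °C viability was read luminescently and curves fitted.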
DT40 TDP1 no CPT: qHTS for Inhibitors of human tyrosyl-DNA phosphodiesterase 1 (TDP1): qHTS in cells in absence of CPT. DT40 Tdp1-/- hTDP1 cells, no CPT, ATP luminescence, 48 h. Potency, µM (doses to about 46.2 µM), for the others: at the highest dose activity change, negative = growth inhibition, usual class: inhibitors. 420,000 tested, 15% active. AID 686978, 2013; further: nearly all actives have a fitted effect of over 55% in size
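Luminescent ATP content (CellTiter-Glo) served as the growth readout. Knockout chicken DT40 cells expressing human TDP1 were exposed to compounds without camptothecin for a minimum 48 hr at 37 °C.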
HT1080 IDH1KD tx: toxicity to HT-1080 IDH1 knockdown cells (counter line); HT-1080 IDH1 knockdown viability, ATP luminescence, 48 h; Potency, µM (doses to about 46.1 µM), without a hit: at the top dose activity, negative = toxicity, most hits filed as cytotoxic; 360,000 tested, 2% active; AID 686971;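 further: 0% = DMSO wells and -100% = cell-free medium wells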
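After a 2 h attachment period, IDH1KD HT-1080 cells took pin-transferred compound for 48 h at 37 °C; ATP-based luminescence after 10 min room-temperature reagent incubation reported viability.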
HT1080NT lethal: kills 2HG-producing HT-1080-NT fibrosarcoma cells. HT-1080-NT fibrosarcoma viability, CellTiter-Glo ATP luminescence, 48 h. AID 686970. 360,000 tested, 1.6% active. Potency, µM (highest dose often 46.1 µM), inactives show at the top dose activity, negative = less viability, actives largely listed as cytotoxic;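 further: NT is the 2HG producing partner of a matched IDH1 knockdown line; 0% = DMSO-treated cells and -100% = media-only wells without cells; nearly all actives have a fitted effect of over 55% in size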
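Luminescent CellTiter-Glo readout after 48 hours of compound exposure at 37 degrees C defined viability of HT-1080-NT cells. Activity was normalized to DMSO wells and cell-free media wells; concentration-response curves were fitted and assigned curve classes.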
DT40 TDP1 CPT: growth inhibition of DT40 Tdp1-/-;hTDP1 cells with camptothecin (screen for TDP1 inhibitors) | chicken DT40 Tdp1-/-;hTDP1 cells + 20 nM CPT, ATP luminescence, 48 h | AID 686979 | Potency, µM (titrated, usually from 46.2 µM), without a hit: at the top dose activity change, negative = growth inhibition, actives largely listed as inhibitors | 420,000 tested, 12% active; further: nearly all actives have a fitted effect of over 55% in size
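Chicken DT40 Tdp1-/- cells complemented with human TDP1, 400 cells/well, exposed to compounds plus 20 nM camptothecin for at least 48 h at 37 C; viability read as ATP content by CellTiter-Glo luminescence.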
KB-V1 cytotox: kills drug-selected multidrug resistant KB-V1 cells | KB-V1 MDR cells viability, CellTiter-Glo, 72 h | Potency, µM (highest dose often 46.1 µM), actives largely listed as cytotoxic | 400,000 tested, 3.4% active | AID 1347076; further: nearly all actives have a fitted effect of over 60% in size
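Following 72 h at 37 degrees C with compound, KB-V1 cell viability was read by CellTiter-Glo luminescence, medium being phenol-red-free DMEM plus 10% FBS; concentration-response parameters came from normalized, curve-fitted qHTS data.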
The depositor's hits bear a star; i = inactive; ? = inconclusive; nt = no result given; ! = not active in a repeat; [ ] = dose if it differs, or a comment. The list is not random: actives were taken first. Their share in the collection is about 19%. The call rests on the fitted dose curve; in most records, active means well fitted curve in the direction sought with a large enough effect; inconclusive means small, poorly fitted or top-dose-only effect, or another doubt; inactive means no such curve, though single readings can be large; an effect the other way counts as inactive or inconclusive. Unless noted, on the % scale 0 is the no-effect control and ±100 the full control effect; potency means the concentration at half of the fitted maximal effect.

SMILES	KB-3-1 tox	DT40 TDP1 no CPT	HT1080 IDH1KD tx	HT1080NT lethal	DT40 TDP1 CPT	KB-V1 cytotox
CCCCN(CC)S(=O)(=O)c1ccc(C(=O)N=c2sc3cc(NC(C)=O)ccc3n2C)cc1	?	16µM*	23%	13%	8.2µM*	i
Cc1nc(-c2ccc(F)cc2)c(CC(=O)N(C)CC(=O)Nc2ccccc2Cl)s1	i	?	-12%	0%	?	3.7µM*
COc1ccccc1C(=O)N1CCN(C(=O)[C@H]2O[C@@H](n3cnc4c(N)ncnc43)[C@H](O)[C@@H]2O)CC1	i	-2%	8%	14%	-12%	i
CCCCNC(=O)C1(C)CCCCN1C(=O)c1csnn1 (stereo unspecified)	i	2%	25%	15%	1%	i
CCOCCCNC(=O)c1cc(-c2ccc(Br)s2)nc2ccccc12	?	?	-8%	-9%	13%	i
O=C(Nc1ccc2c(c1)CCC2)c1cnn2c1NC(=C1CC1)C=C2C(F)F	i	?	nt	nt	?	i
COc1ccccc1C1CN(CC(=O)N2CCC(N3CCOCC3)CC2)Cc2ccccc2O1 (stereo unspecified)	nt	-27%	nt	nt	7%[9.04 µM]	nt
O=C(CS(=O)(=O)c1cccc2nsnc12)N1CCN(c2ccc(F)cc2)CC1	i	?	nt	nt	-28%	?
CCc1cccc(C)c1NC(=O)CCS(=O)(=O)c1ccc2c(c1)oc(=O)n2C	i	15µM*	nt	nt	?	i
N/C(=N\c1nc2ccccc2o1)NC(=O)c1ccccc1F	i	?	8%	8%	-1%	i
CCCCn1c2ccc(C)cc2c2nnc(SCCN3CCCCC3)nc21	18µM*	21µM*	-13%	-11%	?	i
CCO[C@H]1OC(C(=O)N2CCN(Cc3ccc4c(c3)OCO4)CC2)=C[C@@H](c2ccccc2)[C@@H]1CCCO	i	?	-4%	-1%	?	i
COc1ccc2nc(C)cc(SCC(=O)Nc3c(C)cc(C)cc3C)c2c1	i	-6%	-15%	23%	?	13µM*
COc1ccc(Br)cc1CNC(=O)C(C)n1nc(C)n2c(cc3occc32)c1=O (stereo unspecified)	nt	?	nt	nt	-4%	nt
CCc1nnc(NC(=O)COc2ccc([N+](=O)[O-])cc2)s1	i	0%	7%	5%	-10%	i
CCCOC(=O)NC1CCS(=O)(=O)C1 (stereo unspecified)	i	-2%	10%	7%	4%	i
CC(C)C(NS(C)(=O)=O)c1nnc2n1CCN(Cc1ccnc3ccccc13)CC2 (stereo unspecified)	nt	-29%	nt	nt	?	nt
CC(Oc1ccccc1F)C(=O)Nc1ccc(-c2nc3ccccc3s2)cc1 (stereo unspecified)	i	-26%	nt	nt	-21%	i
O=C(NCCNc1ccc(Cl)cc1[N+](=O)[O-])c1ccccc1F	i	21µM*	-3%	-1%	-18%	i
COc1ccc(-c2cc(C(=O)Nc3c(C)nn(Cc4ccc(F)cc4)c3C)no2)cc1OC	i	?	nt	nt	?	i
O=C(CSc1ccc(-c2ccco2)nn1)c1ccc(F)cc1	i	-28%	-1%	17%	-29%	26µM*
COc1cccc(-c2nc(NCc3cnc(C)cn3)c3ccccc3n2)c1	nt	-29%	nt	nt	-26%	nt
CC(=O)Nc1ccc(NC(=O)CCc2c(C)nc3c(c(C)nn3-c3ccccc3)c2C)cc1	i	-24%	nt	nt	-16%	i
COc1cc(C(=O)NCCOc2cccc(C)c2)c(Br)c(OC)c1OC	i	-9%	2%	5%	-1%	i
O=C(NCCc1cn2ccccc2n1)c1cc(COc2ccc3ncccc3c2)on1	?	5.8µM*	-28%	-4%	4.1µM*	8.2µM*
SMILES	KB-3-1 tox	DT40 TDP1 no CPT	HT1080 IDH1KD tx	HT1080NT lethal	DT40 TDP1 CPT	KB-V1 cytotox
O=C(CSc1cccc2cccnc12)OCC(=O)c1ccc(Br)cc1	i	-15%	-6%	-13%	-1%	?
COc1ccccc1CC(=O)Nc1sc2c(c1C(N)=O)CCCC2	i	-32%	?	?	-5%	i
Cc1ccc(C(C)NC(=O)c2ccc3c(c2)OCO3)cc1C (stereo unspecified)	i	-22%	-3%	3%	-30%	i
O=C(CCn1c(=O)c2cccn2c2cccnc21)NCc1ccc(F)cc1	nt	-20%	nt	nt	9%	nt
Cc1[nH]n(-c2nc(-c3ccc(Cl)cc3)cs2)c(=O)c1N=Nc1ccc(O)cc1	?	5.8µM*	-24%	?	2.6µM*	15µM*
Cc1ccc2sc(N(CCCN(C)C)C(=O)c3ccc(S(=O)(=O)N4CCc5ccccc5C4)cc3)nc2c1C	i	4.1µM*	?	21µM*	4.6µM*	i
Cn1c(CCCNC(=O)c2ccccc2)nc2ccccc21	i	-26%	15%	7%	-21%	i
COc1ccc(S(=O)(=O)Nc2cccc3ccc(O)cc23)cc1	15µM*	7.3µM*	5.2µM*	3.3µM*	6.5µM*	?
Cc1cc(NC(=O)c2ccc(Br)o2)cc(-c2nc3ccccc3o2)c1O	i	nt	nt	nt	nt	?
O=C(COc1ccc2c(c1)C(=O)CC1(CCCCC1)O2)NCc1ccccc1	i	21µM*	0%	-6%	?	i
Cc1ccc(-n2cc(CNCCCN3CCCC3=O)c(-c3ccc(F)cc3)n2)cc1	i	18µM*	0%	-22%	?	i
